The list is not random: actives were taken first. Their share in the collection is about 1.6%.
eIF4E-4G inh = inhibitors of eIF4E and eIF4G interaction in translation initiation; P63073+Q04637; TR-FRET eIF4E-eIF4GI(517-606) binding, 2 h; inhibition, % at 21.7 µM; 0.37% of 220,000 active;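 active means inhibition above about 30%, limit read from the data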;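 further: 0% = full FRET control wells and 100% = background wells lacking eIF4GI fragment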
Target sequence (P63073 whole entry, looked up, the tested form may be a part): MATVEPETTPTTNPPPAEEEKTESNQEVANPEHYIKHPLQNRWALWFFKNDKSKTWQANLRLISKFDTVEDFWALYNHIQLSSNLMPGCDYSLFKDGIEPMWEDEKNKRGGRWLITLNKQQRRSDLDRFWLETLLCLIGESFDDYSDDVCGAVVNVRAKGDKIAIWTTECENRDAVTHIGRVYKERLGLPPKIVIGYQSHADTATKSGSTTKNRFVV
Target sequence (Q04637 whole entry, looked up, the tested form may be a part): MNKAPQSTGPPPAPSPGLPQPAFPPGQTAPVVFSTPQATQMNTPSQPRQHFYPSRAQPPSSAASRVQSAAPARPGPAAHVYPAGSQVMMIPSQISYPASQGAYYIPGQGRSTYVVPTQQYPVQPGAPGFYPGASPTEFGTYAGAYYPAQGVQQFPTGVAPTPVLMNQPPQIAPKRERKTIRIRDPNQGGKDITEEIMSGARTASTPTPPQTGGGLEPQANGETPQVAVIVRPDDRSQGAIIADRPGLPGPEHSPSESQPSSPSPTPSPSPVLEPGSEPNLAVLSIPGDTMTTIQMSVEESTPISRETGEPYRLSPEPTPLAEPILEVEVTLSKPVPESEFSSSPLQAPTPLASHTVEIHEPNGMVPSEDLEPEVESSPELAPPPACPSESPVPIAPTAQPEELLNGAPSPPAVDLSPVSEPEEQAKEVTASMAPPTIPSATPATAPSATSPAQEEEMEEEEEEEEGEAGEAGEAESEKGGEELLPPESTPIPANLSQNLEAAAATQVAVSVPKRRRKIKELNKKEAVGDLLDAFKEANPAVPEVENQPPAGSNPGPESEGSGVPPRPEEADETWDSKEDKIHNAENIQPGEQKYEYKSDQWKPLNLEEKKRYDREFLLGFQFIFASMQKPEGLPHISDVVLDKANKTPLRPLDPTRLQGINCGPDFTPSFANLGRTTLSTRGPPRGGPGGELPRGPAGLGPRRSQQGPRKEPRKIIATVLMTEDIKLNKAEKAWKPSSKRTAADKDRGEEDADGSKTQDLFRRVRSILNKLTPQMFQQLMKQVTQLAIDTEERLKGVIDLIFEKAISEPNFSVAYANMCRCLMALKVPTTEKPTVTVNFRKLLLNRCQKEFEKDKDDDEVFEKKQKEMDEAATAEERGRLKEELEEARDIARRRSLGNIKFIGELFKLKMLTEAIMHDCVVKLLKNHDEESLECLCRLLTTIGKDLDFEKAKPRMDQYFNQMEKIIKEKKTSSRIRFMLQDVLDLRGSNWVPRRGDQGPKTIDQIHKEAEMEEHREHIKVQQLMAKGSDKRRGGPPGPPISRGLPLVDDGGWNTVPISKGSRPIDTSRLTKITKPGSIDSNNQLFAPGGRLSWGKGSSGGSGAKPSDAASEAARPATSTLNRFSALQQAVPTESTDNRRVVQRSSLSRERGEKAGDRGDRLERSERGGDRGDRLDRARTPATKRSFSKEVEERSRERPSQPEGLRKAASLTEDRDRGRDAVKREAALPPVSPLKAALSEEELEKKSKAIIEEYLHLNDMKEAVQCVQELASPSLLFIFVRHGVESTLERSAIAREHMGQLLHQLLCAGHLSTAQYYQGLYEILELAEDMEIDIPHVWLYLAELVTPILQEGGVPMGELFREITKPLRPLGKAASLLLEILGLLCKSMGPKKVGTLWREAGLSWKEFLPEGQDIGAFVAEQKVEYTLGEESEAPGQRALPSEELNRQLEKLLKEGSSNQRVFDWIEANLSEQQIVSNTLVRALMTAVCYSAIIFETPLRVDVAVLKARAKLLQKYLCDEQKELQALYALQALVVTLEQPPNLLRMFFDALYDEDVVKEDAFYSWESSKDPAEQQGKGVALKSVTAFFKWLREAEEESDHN
eIF4H inh = inhibitors of RNA binding by human eIF4H. 0.94% of 290,000 active. Q15056. inhibition, % at 35 µM. eIF4H fluorescence polarization binding assay;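 further: calls also rest on retests at 20 µM and on dose response follow-up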
MLLE-PAM2 inh = inhibitors of microRNA-mediated deadenylation, human PABP1 MLLE binding; inhibition, % at 20 µM; AID 588489; GST-MLLE / FITC-PAM2 fluorescence polarization; 0.36% of 360,000 active; in the data active means inhibition above about 35%, passing the limit was not always enough;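 further: plate controls were DMSO wells with GST-MLLE for no effect and wells lacking GST-MLLE protein for full effect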
PERK inh = human PERK inhibition, primary cell-based screen. Q9NZJ5. 0.17% of 220,000 active. inhibition, % at 5.6 µM. CHO PERK-DD fusion, SEAP luminescence translation reporter. AID 1416;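 active means inhibition above the mean inhibition of all tested compounds plus 3 SD, set separately per screening campaign, cut at about 2.9% in these data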;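 further: PERK kinase domain activated by AP20187 dimerizer at 100 nM; 0% = DMSO with dimerizer and 100% = rapamycin at 8.4 µM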
PABP FP inh = PABP-poly(A) binding inhibition. PABP-poly(A) RNA binding, fluorescence polarization. calls only at 35 µM. 1% of 290,000 active;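 further: calls also rest on retests at 20 µM and on dose response follow-up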
* = called active by the depositor; [ ] = another dose, or the depositor's remark. Unless noted, how the calls were made is not given here.

COc1ccc(/C=N/Nc2ccccn2)c(OC)c1OC was read as eIF4E-4G inh 1.4, eIF4H inh 1.9*, MLLE-PAM2 inh 1.7, PERK inh 0.0 and PABP FP inh active.
CC(C)NC(=O)c1cc(C2CCCCN2S(=O)(=O)c2ccccc2)on1 (centres undefined) was read as MLLE-PAM2 inh -3.0.
CSc1cccc(NC(=S)N2CCC(N(C)C3CCCC3)CC2)c1 was read as eIF4E-4G inh -2.3, eIF4H inh 2.1*, MLLE-PAM2 inh -40.4, PERK inh 0.2 and PABP FP inh active.
Cc1ccc(OCC(=O)NC(=S)Nc2cccc(NC(=O)c3ccccc3)c2)cc1 was read as eIF4E-4G inh -2.1, eIF4H inh -6.3, MLLE-PAM2 inh 37.8*, PERK inh 0.1 and PABP FP inh inactive.
COC(=O)C(C)Sc1nnc(Cc2cc(=O)[nH]c(=O)[nH]2)n1-c1ccc(Cl)cc1 (centres undefined) was read as eIF4E-4G inh 4.3, eIF4H inh 79.4, MLLE-PAM2 inh 24.4, PERK inh 0.3 and PABP FP inh inactive.
For Cc1cccc2c1N(CCCOc1ccccc1)C(=O)C2=O the results were eIF4E-4G inh 5.2, eIF4H inh -7.3, MLLE-PAM2 inh 5.2, PERK inh -0.7 and PABP FP inh inactive.
CCNCC(O)COCC(O)CNCC (centres undefined) was read as eIF4E-4G inh 46.0*, eIF4H inh -11.2, MLLE-PAM2 inh 6.5, PERK inh 1.5 and PABP FP inh inactive.
Screening CN(C(=O)CN1C(=O)/C(=C/c2ccccc2Cl)SC1=S)C1CCS(=O)(=O)C1 (centres undefined) returned eIF4H inh -4.5, MLLE-PAM2 inh 40.9* and PABP FP inh inactive.
For COc1c(OC(C)=O)c(=O)n2c3ccccc3c3ccnc1c32 the results were MLLE-PAM2 inh 9.4.
O=C(COC(=O)c1cnccn1)NC1CCCc2ccccc21 (centres undefined) was read as MLLE-PAM2 inh -3.0.
Screening CC1CC=C2C(C#N)=C(N)C(C#N)(C#N)C(c3cccs3)C2C1 (centres undefined) returned eIF4E-4G inh 5.0, eIF4H inh 122.8*, MLLE-PAM2 inh 79.8, PERK inh 0.9 and PABP FP inh active.
Screening Cc1ccc(S(=O)(=O)/N=C2/C=C(Sc3ncn[nH]3)C(=O)c3ccccc32)cc1 returned eIF4E-4G inh 33.8*[fluorescence artefact?], eIF4H inh 7.2, MLLE-PAM2 inh 50.3*, PERK inh 0.6 and PABP FP inh inactive.
For O=S(=O)(NC(=S)c1ccccc1)c1ccc(Cl)cc1 the results were eIF4H inh -4.1, MLLE-PAM2 inh 23.5 and PABP FP inh inactive.
Clc1ccc(CN2CC[C@H]3C=CCc4cccc(c43)C2)cc1 was read as MLLE-PAM2 inh 7.1.
`CC1(C)CC(NCc2cccc([N+](=O)[O-])c2)CC(C)(C)N1` gave eIF4H inh 80.8*, MLLE-PAM2 inh -2.1 and PABP FP inh active.
O=C1CCCC2=C1C(c1ccco1)Nc1ccc(C(=O)c3ccccc3)cc1N2 (centres undefined) was read as eIF4H inh 81.5*, MLLE-PAM2 inh -1.7, PERK inh -1.0 and PABP FP inh active.
`CCN(CCNC(=O)c1ccc(C#N)cc1)c1cccc(C)c1` gave eIF4H inh 6.6, MLLE-PAM2 inh -3.1 and PABP FP inh inactive.
Screening CC(=O)c1cccc(S(=O)(=O)N2CCN(CCOc3ccccc3)CC2)c1 returned MLLE-PAM2 inh 43.7*.
COC1=C(Br)C(=O)c2ncccc2C1=O was read as MLLE-PAM2 inh 25.4.
Cc1cc(C)nc(Nc2nc(-c3ccccc3)cs2)n1 was read as eIF4H inh -11.5, MLLE-PAM2 inh 7.8 and PABP FP inh inactive.
`COc1ccc(NC(=O)c2ccc(S(=O)(=O)N3CC(C)CC(C)C3)cc2)cc1S(N)(=O)=O` (centres undefined) gave MLLE-PAM2 inh -6.9.
For CCn1c(NN)nc2sc3c(c2c1=O)CCC3 the results were eIF4E-4G inh 9.1, eIF4H inh 52.3*, MLLE-PAM2 inh -52.1, PERK inh 0.9 and PABP FP inh active.
For Nc1nnc(-c2cc3c(ccc4ccccc43)oc2=O)s1 the results were eIF4E-4G inh 19.0, eIF4H inh 85.9*, PERK inh 0.0 and PABP FP inh inactive.
`COc1ccc(C(=O)N2CCCC(CNC(=O)c3ccccc3Cl)C2)o1` (centres undefined) gave eIF4H inh -10.2, MLLE-PAM2 inh 17.0 and PABP FP inh inactive.
O=C(Cc1ccccc1[N+](=O)[O-])OCc1cccc([N+](=O)[O-])c1 was read as eIF4H inh 2.1 and PABP FP inh inactive.
Screening CN(C)NC(=S)NC1CC2CCC1C2 (centres undefined) returned eIF4E-4G inh 90.3*, eIF4H inh -19.6, MLLE-PAM2 inh -36.3, PERK inh -1.1 and PABP FP inh inactive.
For COc1ccc(NC2CCCN(C(=O)CSc3ccccn3)C2)cc1OC (centres undefined) the results were eIF4H inh 5.3, MLLE-PAM2 inh 7.7 and PABP FP inh inactive.
O=C(O)Cc1c[nH]c2cccc(O)c12 was read as eIF4E-4G inh 19.4, eIF4H inh 88.3*, MLLE-PAM2 inh -6.5, PERK inh 0.2 and PABP FP inh active.
Screening N#Cc1c(-c2ccco2)cc(-c2ccccc2)[nH]c1=O returned eIF4E-4G inh 10.2, eIF4H inh inconclusive, MLLE-PAM2 inh -104.2, PERK inh 0.6 and PABP FP inh active.
Screening Cn1c(SCC(=O)c2ccc(O)c(O)c2)nnc1-c1cccs1 returned eIF4E-4G inh 6.8, eIF4H inh 50.0*, MLLE-PAM2 inh 6.9, PERK inh 0.4 and PABP FP inh active.
For COc1cccc(-c2nc(-c3ccccc3)nc(N3CCN(C)CC3)c2C#N)c1 the results were eIF4E-4G inh -6.2, eIF4H inh active, MLLE-PAM2 inh 1.1, PERK inh -0.2 and PABP FP inh inactive.
O=c1c2c([N+](=O)[O-])cc([N+](=O)[O-])cc2sn1-c1ccc(Br)cc1 was read as eIF4E-4G inh 33.2*[fluorescence artefact?], eIF4H inh -0.8, MLLE-PAM2 inh 2.8, PERK inh 0.6 and PABP FP inh inactive.
Screening O=C(O)C1CCc2nc(NCc3ccccc3)nc(NCc3ccccc3)c2C1 (centres undefined) returned MLLE-PAM2 inh 18.0.
Screening CCNc1nc(NCC)nc(N(C)/N=C/c2ccco2)n1 returned eIF4H inh -7.9, MLLE-PAM2 inh -2.3 and PABP FP inh inactive.

Screening data from PubChem BioAssay.
